Data on 7 compounds can be found in PubChem BioAssay (EPA / NIEHS).

Experiment [1] is described as follows: TOX21_p53_BLA_p3_viability: Viability Assessment in the Tox21 HCT-116 p53 Agonism Beta-lactamase Assay, Phase 3 (AID 2283593).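 Further: cells exposed to compound for 16 h before reading.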 The procedure, abridged:
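Cellular ATP was quantified by CellTiter-Glo luminescence, read after 30 min at room temperature. Beforehand, HCT116 cells (4000/well) received compound 5 h post-seeding, 217-fold diluted from DMSO, then incubated 16 h at 37C.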

Experiment [2] has as its target Cellular tumor antigen p53 (Homo sapiens) (UniProt P04637). Nature of the experiment: TOX21_p53_BLA_p3_ratio: Tox21 HCT-116 p53 Agonism Beta-lactamase Assay, Ratio, Phase 3 (AID 2283596). The procedure, abridged:
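HCT116 p53-bla cells (4000/well) given compound in DMSO (217-fold dilution) after 5 h, incubated 16 h at 37C. CCF4-AM substrate 2 h at room temperature; 460/530 nm emission ratio, gain fitted against DMSO.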

Experiment [3] is described as follows: TOX21_p53_BLA_p4_viability: Viability Assessment in the Tox21 HCT-116 p53 Agonism Beta-lactamase Assay, Phase 4 (AID 2283597).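 Further: hits lower the luminescence signal meaning cytotoxicity.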 In a few lines: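 Luminescent ATP readout (CellTiter-Glo, 30 min, room temperature) in the same wells as the p53 bla ratio. HCT116 cells were treated for 16 h at 37C with DMSO-dissolved compounds.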
Experiment [4] concerns the target Cellular tumor antigen p53 (Homo sapiens) (UniProt P04637). Nature of the experiment: TOX21_p53_BLA_p5_ratio: Tox21 HCT-116 p53 Agonism Beta-lactamase Assay, Ratio, Phase 5 (AID 2283599). The procedure, abridged:
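Beta-lactamase reporter ratio (blue 460 nm over green 530 nm, 405 nm excitation) after 2 h CCF4-AM loading, in HCT-116 cells exposed 16 h at 37 C to compounds pinned at 217-fold dilution. Increases relative to DMSO baseline scored.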

The nature of experiment [5]: TOX21_p53_BLA_p5_viability: Viability Assessment in the Tox21 HCT-116 p53 Agonism Beta-lactamase Assay, Phase 5 (AID 2283600). In a few lines: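 Seeded cells (4000/well) settle 5 h before compound addition. Plates then incubate 16 h at 37C, receive FRET substrate for 2 h, and finally CellTiter-Glo, with luminescence measured after a 30 min room-temperature incubation.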

The target of experiment [6] is Cellular tumor antigen p53 (Homo sapiens) (UniProt P04637). In words: TOX21_p53_BLA_p4_ratio: Tox21 HCT-116 p53 Agonism Beta-lactamase Assay, Ratio, Phase 4 (AID 2283601). In a few lines: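 Signal is the blue/green (460nm/530nm) ratio of cleaved versus uncleaved CCF4-AM substrate, read after 2 h substrate loading. Cells were HCT116 carrying the p53-responsive beta-lactamase reporter, dosed 16 h at 37C, 5% CO2; CellTiter-Glo measured in parallel.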
Sequence of Cellular tumor antigen p53 (Homo sapiens) (P04637 whole entry, looked up): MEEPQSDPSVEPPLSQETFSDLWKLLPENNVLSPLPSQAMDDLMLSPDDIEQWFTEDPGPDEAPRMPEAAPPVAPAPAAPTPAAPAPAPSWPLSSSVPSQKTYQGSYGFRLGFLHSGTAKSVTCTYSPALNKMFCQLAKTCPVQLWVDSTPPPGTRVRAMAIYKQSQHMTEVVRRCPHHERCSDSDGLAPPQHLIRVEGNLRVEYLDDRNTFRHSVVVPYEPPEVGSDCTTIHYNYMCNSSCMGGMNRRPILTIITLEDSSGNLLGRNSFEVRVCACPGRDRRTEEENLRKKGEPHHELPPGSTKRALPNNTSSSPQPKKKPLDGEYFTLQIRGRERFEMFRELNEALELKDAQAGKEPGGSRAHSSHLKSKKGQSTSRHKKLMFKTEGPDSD

A short description of experiment [7]: Tanguay_ZF_120hpf_MORT_legacy: (Legacy) Oregon State University Tanguay Lab 120 Hour Post-fertilization zebrafish Assay for Mortality (AID 2283633). In a few lines: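 Single dechorionated Tropical 5D embryos were held with test chemical (0.64% DMSO final) from 6 to 120 hpf at 28C under foil. Deaths at 24 or 120 hpf were recorded as binary calls, analysed for increase over DMSO controls.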

Experiment [8] in a line: Tanguay_ZF_120hpf_YSE_legacy: (Legacy) Oregon State University Tanguay Lab 120 Hour Post-fertilization zebrafish Assay for Yolk Sac Edema (AID 2283634). The procedure, abridged: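 Single dechorionated embryos were held in sealed plates at 28C with test chemical (0.64% DMSO final) from 6 hpf until 120 hpf. Edema of the yolk sac was then recorded as a binary endpoint; non-mortality endpoints were skipped for dead embryos.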

Experiment [9] in a line: Tanguay_ZF_120hpf_AXIS_legacy: (Legacy) Oregon State University Tanguay Lab 120 Hour Post-fertilization zebrafish Assay for Body Axis Malformation (AID 2283635).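 On AC50: potency for an increased fraction of larvae scored with body axis malformation.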 The procedure, abridged:
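Each dechorionated embryo was exposed alone from 6 hpf, with DMSO at 0.64% (vol/vol) and trimethyltin chloride 5 uM as positive control. Axis malformation was recorded at 120 hpf unless the embryo had died.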

Experiment [10] can be described thus: Tanguay_ZF_120hpf_SNOU_legacy: (Legacy) Oregon State University Tanguay Lab 120 Hour Post-fertilization zebrafish Assay for Snout Malformation (AID 2283637). The procedure, abridged:
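Snout malformation read as a yes/no call on brightfield images of 120 hpf larvae (Tropical 5D strain). Static exposure began at 6 hpf on dechorionated embryos in 0.64% DMSO, with gain of signal analysed versus DMSO controls.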

The nature of experiment [11]: Tanguay_ZF_120hpf_OTIC_legacy: (Legacy) Oregon State University Tanguay Lab 120 Hour Post-fertilization zebrafish Assay for Otic Vesicle Malformation (AID 2283639). In a few lines: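 Tropical 5D wild-type zebrafish embryos were exposed statically in sealed, foil-covered plates at 28C until 120 hpf, with 0.64% (vol/vol) DMSO final. Otic vesicle malformation was scored present/absent by brightfield microscopy, with DMSO as baseline.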

Experiment [12] in a line: Tanguay_ZF_120hpf_PE_legacy: (Legacy) Oregon State University Tanguay Lab 120 Hour Post-fertilization zebrafish Assay for Pericardial Edema (AID 2283640). In a few lines: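 Zebrafish larvae are exposed from early development to 120 hpf at 28C, with 0.64% DMSO final. Each surviving larva receives a yes/no pericardial edema call by brightfield imaging, analysed relative to the DMSO baseline.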

Experiment [13] is described as follows: Tanguay_ZF_120hpf_SOMI_legacy: (Legacy) Oregon State University Tanguay Lab 120 Hour Post-fertilization zebrafish Assay for Somite Malformation (AID 2283647). The procedure, abridged: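 Somitogenesis defects are recorded as binary calls in whole larvae at 120 hpf after continuous static chemical exposure starting at 6 hpf in dechorionated 5D embryos. DMSO serves as negative control and baseline.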

Experiment [14] in a line: Tanguay_ZF_120hpf_CFIN_legacy: (Legacy) Oregon State University Tanguay Lab 120 Hour Post-fertilization zebrafish Assay for Caudal Fin Malformation (AID 2283649). The procedure, abridged: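 Single dechorionated 5D wild-type embryos are dosed at 6 hpf (final DMSO 0.64%) and held statically at 28C. Caudal fin malformation is recorded as present or absent at 120 hpf under brightfield, excluding dead embryos.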

Experiment [15] in a line: Tanguay_ZF_120hpf_CIRC_legacy: (Legacy) Oregon State University Tanguay Lab 120 Hour Post-fertilization zebrafish Assay for Circulatory Malformation (AID 2283651). In a few lines: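 Tropical 5D wild-type embryos, dechorionated with pronase at 4 hpf, were placed singly in wells at 6 hpf and exposed statically at 28C to 120 hpf (0.64% DMSO final). Circulatory malformation was scored present/absent by brightfield microscopy.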

Experiment [16] is described as follows: Tanguay_ZF_120hpf_EYE_legacy: (Legacy) Oregon State University Tanguay Lab 120 Hour Post-fertilization zebrafish Assay for Eye Malformation (AID 2283636). In a few lines:
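Read-out is binary presence or absence of eye malformation, scored by brightfield microscopy at 120 hpf. Single larvae were exposed from 6 hpf in embryo medium containing 0.64% DMSO, with DMSO as baseline.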

A short description of experiment [17]: Tanguay_ZF_120hpf_JAW_legacy: (Legacy) Oregon State University Tanguay Lab 120 Hour Post-fertilization zebrafish Assay for Jaw Malformation (AID 2283638). The procedure, abridged: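 Wild-type 5D embryos, chorion removed at 4 hpf, dosed singly from 6 hpf; 28C static, sealed, foil-covered, to 120 hpf. Endpoint: jaw defect yes/no (brightfield); mortality excludes scoring.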

Experiment [18] can be described thus: Tanguay_ZF_120hpf_BRAI_legacy: (Legacy) Oregon State University Tanguay Lab 120 Hour Post-fertilization zebrafish Assay for Brain Malformation (AID 2283641). In a few lines:
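Static exposure of staged wild-type embryos until 120 hpf, kept at 28C with light excluded and final DMSO of 0.64% (vol/vol). Presence or absence of brain malformation was noted under brightfield; mortality precluded scoring.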

Experiment [19] is described as follows: Tanguay_ZF_120hpf_PFIN_legacy: (Legacy) Oregon State University Tanguay Lab 120 Hour Post-fertilization zebrafish Assay for Pectoral Fin Malformation (AID 2283648).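 Further: each larva judged yes or no for fin defect by brightfield with dead larvae skipped.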 In a few lines:
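5D WT zebrafish; pronase dechorionation 4 hpf; 1 embryo/well at 6 hpf; static exposure to 120 hpf, 28C, sealed, foil-covered; final DMSO 0.64% v/v; 5 uM trimethyltin chloride positive control; fin defect scored yes/no.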

Experiment [20] can be described thus: Tanguay_ZF_120hpf_PIG_legacy: (Legacy) Oregon State University Tanguay Lab 120 Hour Post-fertilization zebrafish Assay for Pigmentation Malformation (AID 2283650). The procedure, abridged:
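Pronase dechorionation at 4 hpf; embryos plated at 6 hpf, one per well; static exposure, sealed and foil-covered, 28C, to 120 hpf; pigmentation read by brightfield, binary; DMSO 0.64% baseline, 5uM trimethyltin chloride positive control.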

Each structure is given as a SMILES string. Results filed as inconclusive are left out. More than one record can exist for a structure, and the calls need not agree. Calls of active or inactive are those of the source. How the source made its calls: active means hit-call score of the fitted dose curve at least 0.9, where 1 is the maximum; inconclusive means response in the unintended direction; inactive means score below 0.9.

The AC50 is the concentration at which the activity in the assay is half-maximal. `CC(=O)N1CCN(c2ccc(OC[C@H]3CO[C@](Cn4ccnc4)(c4ccc(Cl)cc4Cl)O3)cc2)CC1`: the AC50 in experiment [1] was 46.1 µM (active); in experiment [2], 58.3 µM (active); in [3] it was 58.7 µM (active); in experiment [4], 46.1 µM (active); in [5] it was 64.4 µM (active); in experiment [6] it was 44.3 µM (active). In addition, the call in [1], in experiment [2], in [3], in experiment [4], in experiment [5] and in [6] was inactive. Further, the compound was called inactive in experiment [7], in [8], in experiment [9], in experiment [10], in experiment [11] and in experiment [12]. Also, the result in experiment [13], in experiment [14] and in [15] was inactive.
With `c1ccc(C[n+]2cccc3ccccc32)cc1`, the call in experiment [1], in experiment [2], in [4], in experiment [5], in experiment [6] and in experiment [7] was inactive. Moreover, the outcome in experiment [8], in experiment [9], in [16], in experiment [17], in experiment [11] and in [12] was inactive. For the same compound, the result in experiment [18], in experiment [19], in experiment [14], in [20] and in [15] was inactive.
As for `Cc1cc2c(cc1C(F)(F)F)N(C(=O)Nc1ccc(Oc3cccnc3C)nc1)CC2`, the compound was called inactive in experiment [1], in experiment [2], in experiment [3], in [5], in experiment [6] and in [7]. Besides, the compound was called inactive in experiment [9], in [16], in experiment [10], in [17], in experiment [11] and in experiment [12]. The result in experiment [18], in experiment [13], in experiment [14] and in experiment [20] was inactive.
For `O=C=NCCCCCCN=C=O`, the compound was called inactive in [1], in experiment [2], in experiment [4], in experiment [5], in [6] and in [7]. In addition, the compound was classed as inactive in experiment [8], in [9], in [10], in [17], in experiment [11] and in experiment [12]. For the same compound, the compound was classed as inactive in experiment [18], in experiment [14] and in experiment [15].
Regarding `COc1cccc([C@H](O)C2CCN(CCc3ccc(F)cc3)CC2)c1OC`, the compound was called inactive in [1], in experiment [3], in [4], in [5], in experiment [7] and in experiment [16]. The outcome in experiment [17], in experiment [11], in experiment [18] and in experiment [14] was inactive. Further, the AC50 in experiment [9] was 34 µM (active); in experiment [10] it was 45.8 µM (active).
For `O=C1c2ccccc2C(=O)N1CCc1noc(-c2ccc(CN3CCCCCC3)s2)n1`, the outcome in experiment [1], in experiment [2], in [3], in experiment [4], in experiment [5] and in experiment [7] was inactive. Further, the call in experiment [8], in experiment [9], in [16], in experiment [10], in experiment [17] and in [11] was inactive. In addition, the call in [18], in [19], in [14], in experiment [20] and in experiment [15] was inactive.
Regarding `Cc1cccc2ccccc12`, the outcome in [1], in [2], in experiment [3], in [4], in experiment [5] and in [6] was inactive. In addition, the call in [7], in experiment [9], in [16], in experiment [17], in [11] and in [18] was inactive. The outcome in experiment [19], in experiment [14], in experiment [20] and in experiment [15] was inactive.
